Screens deposited in PubChem by several laboratories.
14-3-3 Bad PPI – inhibitors of 14-3-3 zeta/Bad binding, primary screen, biochemical, TR-FRET, bovine 14-3-3 zeta; 14-3-3 protein zeta/delta (Bos taurus), P63103; TR-FRET 14-3-3zeta/Dy647-pBad peptide displacement, 1 h; inhibition, % at 21.7 µM; hit rate 0.71% among 220,000; AID 781, 2007;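 active means inhibition above about 70%, limit read from the data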;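 further: 0% = full 14-3-3 plus peptide FRET controls and 100% = background without 14-3-3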
Target sequence (P63103 whole entry, looked up): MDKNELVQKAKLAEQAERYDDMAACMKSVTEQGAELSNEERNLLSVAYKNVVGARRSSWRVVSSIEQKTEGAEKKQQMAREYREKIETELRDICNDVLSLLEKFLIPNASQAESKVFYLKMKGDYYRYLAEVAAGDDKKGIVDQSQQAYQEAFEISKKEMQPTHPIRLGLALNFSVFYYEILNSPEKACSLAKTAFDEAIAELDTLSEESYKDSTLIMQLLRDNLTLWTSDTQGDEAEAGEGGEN
Mcl1 Noxa PPI – Mcl-1/Noxa binding inhibitors, primary screen, biochemical, TR-FRET, 1536-well; TR-FRET Mcl-1/Noxa peptide binding, 2 h; Induced myeloid leukemia cell differentiation protein Mcl-1 (Homo sapiens), Q07820; hit rate 1.5% among 220,000; AID 1022, 2008; inhibition, % at 21.7 µM;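 active means compounds that cut the protein-peptide binding signal by more than 50% relative to plate controls in a single-dose test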;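 further: His-tagged Mcl-1 with rhodamine Noxa BH3 peptide and terbium anti-His antibody; 0% = Mcl-1 plus Noxa peptide wells and 100% = peptide-only wells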
Bim-Mcl-1 – inhibitors of Bim peptide binding to Mcl-1, primary screen, biochemical, bead-based flow cytometry, multiplex; Induced myeloid leukemia cell differentiation protein Mcl-1 (Homo sapiens), Q07820; inhibition, % at 10 µM; Bim peptide-Mcl-1 binding; hit rate 0.1% among 190,000; in the data active means inhibition above about 40%;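 further: 0% = no compound tracer wells and 100% = peptide blocker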
NCF1 inh – p47phox/p22phox peptide binding inhibitors, primary screen, biochemical, uHTS, NADPH oxidase regulatory subunit; Neutrophil cytosol factor 1 (Homo sapiens), P14598; fluorescence polarization, 2 h; inhibition, % at 24.7 µM; hit rate 0.53% among 220,000; AID 1274, 2008;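 further: 0% = p47phox with labelled peptide and 100% = labelled peptide alone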
Mcl1-Bid inh – Mcl-1/Bid binding inhibitors, primary screen, biochemical, TR-FRET, 1536-well; AID 1021, 2008; hit rate 0.97% among 220,000; inhibition, % at 21.7 µM; TR-FRET Mcl-1/Bid-Dy647 peptide binding;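 active means compounds that cut the binding signal by more than half at the single screening dose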;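 further: His-tagged Mcl-1 with europium anti-His antibody binding Bid BH3 peptide; 0% = Mcl-1 plus peptide wells and 100% = peptide-only wells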
eIF4E 4G PPI – eIF4E–eIF4G protein interaction inhibitors, primary screen, biochemical, uHTS, TR-FRET, eIF4GI fragment; Eukaryotic translation initiation factor 4E (Mus musculus) + Eukaryotic translation …; AID 782, 2007; inhibition, % at 21.7 µM; hit rate 0.37% among 220,000; TR-FRET eIF4E-eIF4GI(517-606) binding, 2 h;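 further: 0% = full FRET control wells and 100% = background wells lacking eIF4GI fragment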
Starred values were filed as active, the others as inactive. Shown are actives, neighbours in structure and some others; about 3.3% of the full set was active somewhere.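 How the source made its calls, unless noted: active means inhibition above about 30% (limit read from the data); inactive means the rest.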

Results for COCCSc1ccccc1C(=O)Nc1ccc(Cl)cc1 ?
14-3-3 Bad PPI: -7; Mcl1 Noxa PPI: 5; Bim-Mcl-1: 0; NCF1 inh: 2; Mcl1-Bid inh: -46; eIF4E 4G PPI: 2

Results for O=C(NCc1nc2ccccc2[nH]1)C1CCCCC1 ?
14-3-3 Bad PPI: -3; Mcl1 Noxa PPI: 11; Bim-Mcl-1: -3; NCF1 inh: 78*; Mcl1-Bid inh: -13; eIF4E 4G PPI: 3

What do the screens show for `Cc1cccc(OCC(=O)NNC(=O)C2CCCCC2C(=O)O)c1` (centres undefined)?
14-3-3 Bad PPI: -4; Mcl1 Noxa PPI: 12; Bim-Mcl-1: 0; NCF1 inh: -6; Mcl1-Bid inh: -24; eIF4E 4G PPI: -2

Results for COc1ccc(S(=O)(=O)N2CCN(C(=O)NC3CCCCC3)CC2)cc1OC ?
14-3-3 Bad PPI: 9; Mcl1 Noxa PPI: 56*; Bim-Mcl-1: -4; NCF1 inh: -15; Mcl1-Bid inh: -61; eIF4E 4G PPI: -2

How did CN(C)c1ccc(/C=N/NC(=O)c2nnn(-c3nonc3N)c2COc2ccc(F)cc2)cc1 do in these assays?
14-3-3 Bad PPI: 8; Mcl1 Noxa PPI: 59*; NCF1 inh: -8; Mcl1-Bid inh: -40; eIF4E 4G PPI: 23

What do the screens show for `CN(O)C(=O)Nc1ccc([N+](=O)[O-])cc1`?
14-3-3 Bad PPI: -6; Mcl1 Noxa PPI: 2; Bim-Mcl-1: -2; NCF1 inh: 128*; Mcl1-Bid inh: -10; eIF4E 4G PPI: 2

What do the screens show for `COc1ccc(C(c2c(C)[nH]n(C(N)=S)c2=O)C(C#N)C#N)cc1` (centres undefined)?
14-3-3 Bad PPI: -19; Mcl1 Noxa PPI: -50; Bim-Mcl-1: -6; NCF1 inh: -7; Mcl1-Bid inh: -57; eIF4E 4G PPI: 6

How did Cc1ccc(S(=O)(=O)/N=C2/C=C(Sc3ncn[nH]3)C(=O)c3ccccc32)c(C)c1 do in these assays?
14-3-3 Bad PPI: 66; Mcl1 Noxa PPI: 94*; Bim-Mcl-1: 11; NCF1 inh: 37*; Mcl1-Bid inh: 26; eIF4E 4G PPI: 27

Results for CCN(CCO)c1nc(SC)nc2c1sc1nc(-c3ccco3)c3c(c12)CCC3 ?
14-3-3 Bad PPI: 6; Mcl1 Noxa PPI: 99*; Bim-Mcl-1: 5; NCF1 inh: -32; Mcl1-Bid inh: 52*; eIF4E 4G PPI: 4

What do the screens show for `CCOc1ccc2cc(/C=C/C(=O)c3ccco3)c(Cl)nc2c1`?
14-3-3 Bad PPI: 10; Mcl1 Noxa PPI: -23; Bim-Mcl-1: 1; NCF1 inh: -43; Mcl1-Bid inh: 59*; eIF4E 4G PPI: -68

Results for COc1ccc(NC(=O)C2=C(C)NC(=O)NC2c2cccc(OC)c2OC)c(OC)c1 (centres undefined) ?
14-3-3 Bad PPI: -10; Mcl1 Noxa PPI: -12; Bim-Mcl-1: 43*; NCF1 inh: -3; Mcl1-Bid inh: 0; eIF4E 4G PPI: 8

What do the screens show for `COc1cccc(NC(=O)c2cc(-c3ccncc3)nc3c(C)cc(C)cc23)c1`?
14-3-3 Bad PPI: -10; Mcl1 Noxa PPI: 6; Bim-Mcl-1: -1; NCF1 inh: -28; Mcl1-Bid inh: -33; eIF4E 4G PPI: -4

How did COc1ccc(-n2cc(-c3ccc(OC(F)F)cc3)[n+]3c2CCCCC3)cc1 do in these assays?
14-3-3 Bad PPI: 12; Mcl1 Noxa PPI: 9; Bim-Mcl-1: -1; NCF1 inh: -7; Mcl1-Bid inh: 90*; eIF4E 4G PPI: 1

How did Cc1ccc2[nH]c(C(=O)O)c(NC(=O)[C@@H]3C[C@@H]3c3ccccc3)c2c1 do in these assays?
14-3-3 Bad PPI: -15; Mcl1 Noxa PPI: 28; NCF1 inh: 113*; Mcl1-Bid inh: -11; eIF4E 4G PPI: 0

What do the screens show for `O=C(CNC(=O)c1ccccc1Br)N/N=C/c1cc(Br)ccc1O`?
14-3-3 Bad PPI: 93*; Mcl1 Noxa PPI: 1; Bim-Mcl-1: 0; NCF1 inh: -1; Mcl1-Bid inh: -28; eIF4E 4G PPI: 0
